The values that follow come from PubChem BioAssay (NCI).

Compounds without any hit were thinned out: in the full panel of roughly 83,000, 20% have a hit.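 Cells were grown in 96-well plates and exposed to the test compound at a single concentration for 48 hours; results are reported as percent growth, with values below 10 considered active.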 Values without a mark were called inactive. Activity calls are given as the source filed them.

Among the test systems are HCT-15 colon; HT29 colon; SNB-75 CNS; SNB-19 CNS; U251 CNS; PC-3 prostate; SK-MEL-5 melanoma; UACC-62 melanoma; LOX IMVI melanoma; SK-MEL-28 melanoma.
Holding throughout (experiment): NCI-60 one-dose screen, 48 h (100 = growth as untreated, 0 = no growth, -100 = all killed)
What all share (settings): 10 µM unless noted

Turning to `COc1cnc2c(c1)C(=O)c1c-2n(CCCBr)c(=O)c2cc([N+](=O)[O-])ccc12`, the growth is 20.7% with HCT-15 colon; 0.984% (active) in the experiment on HT29 colon; 13.5% with SNB-75 CNS; 22.3% with SNB-19 CNS; -22.4% (active) with U251 CNS; 4.1% (active) in the experiment with PC-3 prostate. Also, the growth is -82.6% (active) in the experiment with SK-MEL-5 melanoma, -62.3% (active) in the experiment on UACC-62 melanoma, -54.2% (active) in the experiment on LOX IMVI melanoma and 16.3% in the experiment on SK-MEL-28 melanoma.
Regarding `Cn1cc(-c2ccc(-c3cn(C)c4ncccc34)[nH]2)c2cccnc21`, the growth in the experiment with HCT-15 colon was 50.4%; with HT29 colon, 97.6%; with SNB-75 CNS, 59.7%; with SNB-19 CNS it was 76%; with U251 CNS, -44.1% (active); in the experiment on PC-3 prostate, -29.9% (active). Further, the growth is 9.47% (active) in the experiment with SK-MEL-5 melanoma, -4.05% (active) in the experiment on UACC-62 melanoma, 21.8% with LOX IMVI melanoma and 84.8% with SK-MEL-28 melanoma.
For the molecule `Oc1cc(O)c2c(=S)cc(-c3ccc(Cl)cc3)oc2c1`, the growth in the experiment with HCT-15 colon was 25.4%; with HT29 colon, 92.8%; in the experiment with SNB-75 CNS, 48.3%; in the experiment on SNB-19 CNS, 17.5%; with U251 CNS, 19.6%; with PC-3 prostate, 28.4%. The growth with SK-MEL-5 melanoma is 3.09% (active); with UACC-62 melanoma it was 22.6%; in the experiment with LOX IMVI melanoma, 38.6%; in the experiment with SK-MEL-28 melanoma it was 40.5%.
As to `CC(=O)C1=C(O)C=C2Oc3c(C(=O)/C=C/c4c(Cl)cccc4Cl)c(O)c(C)c(O)c3[C@]2(C)C1=O`, the growth in the experiment on HCT-15 colon was -50.4% (active); in the experiment with HT29 colon, -18.5% (active); with SNB-75 CNS, -22.3% (active); in the experiment with SNB-19 CNS, -23.7% (active); in the experiment with U251 CNS, -33% (active); with PC-3 prostate it was -3.69% (active). Moreover, the growth in the experiment with SK-MEL-5 melanoma is -86.3% (active); with UACC-62 melanoma, -69.7% (active); with LOX IMVI melanoma, -51.9% (active); in the experiment with SK-MEL-28 melanoma, -60.1% (active).
For `CCn1cc2c(cc1=O)-c1nc3ccccc3c3ccnc(c13)C2=O`, the growth with HCT-15 colon was 50.2%; in the experiment on HT29 colon, 57.3%; in the experiment on SNB-75 CNS, 46.9%; in the experiment on SNB-19 CNS, 37.4%; with U251 CNS, 44.6%; with PC-3 prostate it was 63.5%. Moreover, the growth was 42.8% in the experiment with SK-MEL-5 melanoma, 37.9% in the experiment with UACC-62 melanoma, 57% with LOX IMVI melanoma and 72.4% with SK-MEL-28 melanoma.
With `Cc1[nH]n(-c2ccccc2)c2nc3nncc3c(-c3ccc(Cl)cc3)c12`, the growth is 94.1% in the experiment with HCT-15 colon; 79.7% in the experiment with HT29 colon; 104% in the experiment with SNB-75 CNS; 100% with SNB-19 CNS; 99.2% with U251 CNS; 73.1% in the experiment with PC-3 prostate. The growth in the experiment with SK-MEL-5 melanoma was 104%; in the experiment with UACC-62 melanoma, 91.5%; with LOX IMVI melanoma, 89%; with SK-MEL-28 melanoma, 104%.
In the case of `Clc1cccc(Nc2nc(Nc3cnc4ccccc4c3)c3[nH]cnc3n2)c1`, the growth was 94.4% in the experiment with HCT-15 colon; 79% with HT29 colon; 52.4% in the experiment with SNB-75 CNS; 80.6% in the experiment with SNB-19 CNS; 76.4% in the experiment with U251 CNS; 49.2% in the experiment with PC-3 prostate. The growth with SK-MEL-5 melanoma was 53%; with UACC-62 melanoma, 47.9%; with LOX IMVI melanoma, 77.4%; in the experiment on SK-MEL-28 melanoma, 86.4%.
On to `CCCCCCCCSC1=CC(=O)C(OC)=C(OC)C1=O`, for which the growth was 10.9% in the experiment with HCT-15 colon; 35.4% with HT29 colon; 75.7% in the experiment on SNB-75 CNS; 79.3% with SNB-19 CNS; 42.5% with U251 CNS; -13.9% (active) with PC-3 prostate. Further, the growth with SK-MEL-5 melanoma was 4.84% (active); in the experiment with UACC-62 melanoma, 42.9%; with LOX IMVI melanoma, -48.7% (active); with SK-MEL-28 melanoma, 72.4%.
Turning to `CC(=O)C1=C(O)C=C2Oc3c(C(=O)/C=C/c4ccccc4)c(O)c(C)c(O)c3[C@]2(C)C1=O`, the growth with HCT-15 colon was 25.3%; in the experiment with HT29 colon, 32.6%; with SNB-75 CNS, 87.1%; in the experiment with SNB-19 CNS it was 21.6%; with U251 CNS, 7.84% (active); in the experiment with PC-3 prostate, 24.2%. The growth in the experiment with SK-MEL-5 melanoma is 10.1%; with UACC-62 melanoma, 32.9%; with LOX IMVI melanoma it was 41.4%; in the experiment with SK-MEL-28 melanoma, 43.1%.
Consider `CC(C)(C)c1nn(-c2ccccc2)c2c1CC1(CN2Cc2ccc3c(c2)OCO3)C(=O)c2ccccc2C1=O`, for which the growth was 105% with HCT-15 colon; 103% with HT29 colon; 120% in the experiment on SNB-75 CNS; 111% in the experiment on SNB-19 CNS; 105% with U251 CNS; 91.8% in the experiment on PC-3 prostate. For the same molecule, the growth is 99.2% with SK-MEL-5 melanoma, 92.3% in the experiment with UACC-62 melanoma, 103% with LOX IMVI melanoma and 116% in the experiment on SK-MEL-28 melanoma.
Regarding `C[C@@]1(N2C(=O)OC[C@@H]2c2ccccc2)C(=O)N([C@H](CC(=O)N2CCC(N3CCCCC3)CC2)C(=O)NCc2cccc(C(F)(F)F)c2)[C@@H]1/C=C/c1ccccc1`, the growth in the experiment on HCT-15 colon was 19%; with HT29 colon it was -3.04% (active); in the experiment with SNB-75 CNS it was 66.3%; in the experiment on SNB-19 CNS it was 74.1%; in the experiment on U251 CNS, 38.4%; in the experiment with PC-3 prostate, 52.8%. Besides, the growth in the experiment with SK-MEL-5 melanoma is -93% (active); with UACC-62 melanoma it was 24.6%; in the experiment with LOX IMVI melanoma, -50.1% (active); in the experiment on SK-MEL-28 melanoma, -45.2% (active).
For `CC/C=C\C[C@H](O)C/C=C1/C(=O)C=C[C@@H]1C/C=C\CCCC(N)=O`, the growth in the experiment on HCT-15 colon was -36.8% (active); with HT29 colon, -1.88% (active); in the experiment with SNB-75 CNS, 69.3%; in the experiment on SNB-19 CNS, 26.9%; in the experiment with U251 CNS, 0.507% (active); with PC-3 prostate, 19.6%. Further, the growth in the experiment on SK-MEL-5 melanoma is -94.8% (active); with UACC-62 melanoma, -45.8% (active); in the experiment on LOX IMVI melanoma, -56.2% (active); in the experiment with SK-MEL-28 melanoma it was -14.5% (active).
Consider `COc1ccc(CNc2nccnn2)cc1`, for which the growth was 111% in the experiment on HCT-15 colon; 97.8% with HT29 colon; 85.6% with SNB-75 CNS; 102% in the experiment on SNB-19 CNS; 94.9% in the experiment on U251 CNS; 101% with PC-3 prostate. Besides, the growth is 101% with SK-MEL-5 melanoma, 93.4% with UACC-62 melanoma, 105% with LOX IMVI melanoma and 97.7% with SK-MEL-28 melanoma.
As for `CCN(CC)CCCCNc1ccc(NCCCCN(CC)CC)c2c1C(=O)c1ccccc1C2=O`, the growth was 76.2% in the experiment with HCT-15 colon; -54.8% (active) in the experiment with HT29 colon; 142% in the experiment with SNB-75 CNS; 106% with SNB-19 CNS; 85.5% in the experiment with U251 CNS; 94.1% in the experiment on PC-3 prostate. Further, the growth is 106% with SK-MEL-5 melanoma, 111% with UACC-62 melanoma, -56.6% (active) in the experiment with LOX IMVI melanoma and 116% with SK-MEL-28 melanoma.
